Values joined by “and” are separate entries in the source; they are usually repeats but may differ in a detail not shown here. Identical values can stand only once. Some structures have more than one record in an assay (separate samples or runs), and their calls can disagree. Active and inactive are the calls of the source. How the source made its calls: active means hit-call score of the fitted dose curve at least 0.9, where 1 is the maximum; inactive means score below 0.9.
Each molecule was assayed on Monokine induced gamma interferon (MIG), CXCL9 (gene 4283) (assay: BSK_hDFCGF_MIG: BioMAP Diversity Plus: hDFCGF Assay for Monokine induced gamma interferon (MIG) Biomarker Activity (AID 2283063)). Details: primary human foreskin fibroblasts; actives raise or lower the signal.
Experimental: BSK_hDFCGF is a cell-based, multiplexed-readout assay that uses foreskin fibroblast, a human skin primary cell, with measurements taken at 24 hours after chemical dosing in a 96-well plate.BSK_hDFCGF_MIG is an assay component measured in the BSK_hDFCGF assay. It measures MIG antibody related to regulation of gene expression using ELISA technology.Data from the assay component BSK_hDFCGF_MIG was analyzed into 1 assay endpoint. This assay endpoint, BSK_hDFCGF_MIG, was analyzed with bidirectional fitting relative to DMSO as the negative control and baseline of activity. Using a type of binding reporter, gain or loss-of-signal activity can be used to understand changes in the signaling as they relate to the gene CXCL9. Furthermore, this assay endpoint can be referred to as a primary readout, because this assay has produced multiple assay endpoints where this one serves a signaling function. To generalize the intended target to other relatable targets, this assay endpoint is annotated to the cytokine intended target family, where the subfamily is chemotactic factor.
The levels of cell surface (or secreted, indicated by the prefix "s") biomarker endpoints were measured by ELISA. Overt cytotoxicity to cells in confluent adherent cultures (all systems other than the BT system) was assessed by measuring total protein levels using sulforhodamine B (SRB) staining in parallel cultures at the time of biomarker measurements, indicated as SRB endpoints. For proliferation assays for adherent cell types, individual cell types are cultured at sub-confluence and relative cell numbers quantified by SRB staining at time points optimized for each system (48 h: 3C and CASM3C systems; 72 h: BT and HDF3CGF systems; 96 h: SAg system). SRB was performed by staining cells with 0.1% SRB after fixation with 10% TCA and reading wells at 560 nm.Viability and proliferation of PBMC (T cells) was quantified by Alamar Blue reduction for the SAg and BT systems. For PBMC viability (referred to as PBMC Cytotoxicity within the assay endpoint names), cells were plated (75,000/well in a 96-well plate) and then chemical samples added for 1 h before addition of activators, SEB and TSST-1 (20 ng/mL final concentration each). Cells were incubated for 90 h. Then, Alamar Blue (20 uL/well) (Invitrogen, Cat DAL1100) was added for 6 h, and the plates were read with a fluorescence microplate reader at 546/580 nm (excitation/emission). For PBMC proliferation, cells were plated and activated as above but incubated for only 16 h prior to addition of Alamar Blue. Plates were read after 6 h.

| Structure (SMILES) | outcome | AC50 |
| --- | --- | --- |
| OCC(CO)(CBr)CBr | inactive | – |
| C=CC(=C)CC/C=C(\C)CCC=C(C)C | inactive | – |
| O=P(O)(O)CCC(F)(F)C(F)(F)C(F)(F)C(F)(F)C(F)(F)C(F)(F)C(F)(F)C(F)(F)F | inactive | 0.615 µM (active) |
| C=CC(=O)OCCC(F)(F)C(F)(F)C(F)(F)C(F)(F)C(F)(F)C(F)(F)C(F)(F)C(F)(F)F | inactive | – |
| O=C(NO)c1ccccc1 | inactive | – |
| O=C1NS(=O)(=O)c2ccccc21 | inactive | – |
| CCCCC=O | inactive | – |
| O=C(c1ccccc1)c1ccccc1 | inactive | – |
| CC(C)(C)c1ccc(O)c(O)c1 | – | 31.2 µM (active) |
| O=C(CC(=O)C(F)(F)C(F)(F)C(F)(F)F)c1cccs1 | inactive | 7.78 µM (active) |
| Cc1[nH]nc2c1N=C(c1ccccc1Cl)c1cc([N+](=O)[O-])ccc1N2 | – | 31.1 µM (active) |
| Cc1ccc(C(=O)c2ccccc2)cc1 | – | 29.5 µM (active) |
| CN(Cc1cnc2nc(N)nc(N)c2n1)c1ccc(C(=O)N[C@@H](CCC(=O)O)C(=O)O)cc1 | inactive | – |
| COC1=CC(=O)C[C@@H](C)[C@]12Oc1c(Cl)c(OC)cc(OC)c1C2=O | inactive | – |
| CN(CCO)S(=O)(=O)C(F)(F)C(F)(F)C(F)(F)C(F)(F)C(F)(F)C(F)(F)C(F)(F)C(F)(F)F | inactive | – |
| Oc1ccc(Cc2ccccc2O)cc1 | inactive | – |
| CN(C)c1ccc(C(=C2C=CC(=[N+](C)C)C=C2)c2ccccc2)cc1 | – | 0.0509 µM (active) |
| CC1=NN(c2ccccc2)C(=O)C1 | inactive | – |
| O=C1OC2(c3ccccc31)c1cc(I)c(O)c(I)c1Oc1c2cc(I)c(O)c1I | – | 18.6 µM (active) |

| Structure (SMILES) | outcome | AC50 |
| --- | --- | --- |
| O=C(O)CCC(F)(F)C(F)(F)C(F)(F)C(F)(F)C(F)(F)F | inactive | – |
| O=C(O)C(F)(F)OC(F)(F)C(F)(F)OC(F)(F)C(F)(F)OC(F)(F)C(F)(F)C(F)(F)C(F)(F)F | – | 12.1 µM (active) and 10.3 µM (active) |
| CCCCC(CC)C(=O)OCCOCCOCCOCCOC(=O)C(CC)CCCC (stereo not given) | inactive | – |
| CCCCCCCCCCCCOS(=O)(=O)O | – | 27.7 µM (active) |
| OCC(F)(F)C(F)(F)C(F)(F)C(F)(F)C(F)(F)C(F)(F)C(F)(F)C(F)(F)C(F)(F)C(F)(F)C(F)(F)F | inactive | – |
| Oc1c(Cl)cc(Cl)cc1Sc1cc(Cl)cc(Cl)c1O | – | 2.22 µM (active) |
| C=CC(C)(CCC=C(C)C)OC(C)=O (stereo not given) | inactive | – |
| CCOC(=O)CN[C@@H](C(=O)N1CC[C@H]1C(=O)NCc1ccc(/C(N)=N/O)cc1)C1CCCCC1 | inactive | – |
| CCCCc1oc2ccccc2c1C(=O)c1cc(I)c(OCCN(CC)CC)c(I)c1 | – | 10.2 µM (active) |
| CN(C)CCOC(c1ccccc1)c1ccccc1 | inactive | – |
| CCCCCCCCCCCC | – | 11.6 µM (active) and 10.2 µM (active) |
| O=C1c2ccc(O)c(O)c2C(=O)c2c(O)ccc(O)c21 | inactive | – |
| CS(=O)(=O)c1ccc([C@@H](CC2CCCC2)C(=O)Nc2cnccn2)cc1Cl | inactive | – |
| CCCCCc1ccc(O)cc1 | – | 31.3 µM (active) |
| COc1cc(OC)nc(NC(=O)NS(=O)(=O)Nc2ccccc2C(=O)N(C)C)n1 | inactive | – |
| O=C(CCCN1CCC(O)(c2ccc(Cl)cc2)CC1)c1ccc(F)cc1 | inactive | – |
| O=C(NCc1ncc(C(F)(F)F)cc1Cl)c1c(Cl)cccc1Cl | inactive | – |
| CC[N+](CC)(CC)Cc1ccccc1 | inactive | – |
| CCCCC(CC)C(=O)O (stereo not given) | inactive | – |
